Data taken from PubChem BioAssay (NCATS).
Inconclusive results are not listed. Where a call stands in place of a potency, no number is given. The source made the active and inactive calls. Calls follow the shape of the dose curve; as a rule, active = well fitted inhibition curve with a large enough effect; inconclusive = small, poorly fitted or top-dose-only effect; inactive = no such curve, though single readings can be large or run the other way.

How the values were obtained:
[1] = test system: Zika virus NS2B-NS3 protease (unlinked complex); assay: Primary screen GU Rhodamine qHTS for Zika virus inhibitors: Unlinked NS2B-NS3 protease assay (AID 1347159); also: nearly all actives have a fitted effect of over 60% in size
In short: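 Noncovalent NS2B hydrophilic domain–NS3 protease domain complex (25 nM) preincubated 15 min at room temperature with compounds (up to 114 microM) in 10 mM Tris-HCl pH 8.0, 0.01% Tween 20; 1.5 microM Rhodamine110 substrate added, fluorescence change over 15 min fitted to Hill equation.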

[2] = test system: Zika virus NS2B-NS3 protease (linked construct); assay: Primary screen NINDS Rhodamine qHTS for Zika virus inhibitors (AID 1347160); also: nearly all actives have a fitted effect of over 55% in size
In short: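 Purified linked NS2B-NS3 protease (NS2B hydrophilic domain joined to NS3 protease by flexible linker), 25 nM in 10 mM Tris-HCl pH 8.0, 0.01% Tween 20. Compounds titrated, 15 min preincubation at room temperature; 1.5 microM Rhodamine110 substrate, FITC fluorescence change over 15 min.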
Potency is read from the fitted curve at half-maximal effect.

Compound	Potency [1]	Potency [2]
CC(C)(O)C1CCC(C)(C2CCC3(C)C4CCC5C(C)(C(=O)OC6OC(CO)C(O)C(O)C6O)C(O)CC(O)C56CC46CCC23C)O1 (configuration not stated)	inactive	inactive
CC1(C)C2CC=C(COC3OC(COC4OCC(O)(CO)C4O)C(O)C(O)C3O)C1C2 (configuration not stated)	inactive	inactive
CO[C@@H](C)Cn1c(=O)n(C)c2cnc3ccc(-c4cncc(C(C)(C)O)c4)cc3c21	inactive	inactive
Cc1cc(C(=O)Nc2cccc(C(=O)Nc3cccc(C(F)(F)F)c3)c2)on1	inactive	inactive
COc1cc(NC(=O)Nc2cccc(CNC(=O)O[C@H]3CCOC3)c2)ccc1-c1cnco1	inactive	inactive
CCOc1ccc(S(=O)(=O)n2c(C)nc3ccccc32)cc1	inactive	inactive
COc1cc(Nc2nc3c(s2)CCCC3c2ccc(F)cc2)ccc1-n1cnc(C)c1 (configuration not stated)	inactive	inactive
CCOCCn1nc(CC)c2nc(N3CCC(C(=O)O)CC3)nc(Nc3cc(C)ccn3)c21	inactive	inactive
CC1CCC2(C=O)C(CO)=CCCC2C1(C)CC(=O)O (configuration not stated)	11.2 µM (active)	12.6 µM (active)
C[C@]12C=C[C@@]3(CCC4[C@](C)(CO)CCC[C@@]4(C)C3CC1)C2 (some centres not stated)	22.4 µM (active)	inactive
COC(=O)C12CCC(C)C(C)C1C1=CCC3C4(C)CCC(OC(C)=O)C(C)(C)C4CCC3(C)C1(C)CC2 (configuration not stated)	inactive	inactive
CC[C@H](CO)Nc1nc(NCc2ccc(-c3ccccn3)cc2)c2ncn(C(C)C)c2n1	inactive	inactive
CC(CO)C1CCC2(C)CC3C(CO)CC(O)C3C(C)(O)C/C=C/12 (configuration not stated)	inactive	inactive
Cn1cncc1C(N)(c1ccc(Cl)cc1)c1ccc2c(c1)c(-c1cccc(Cl)c1)cc(=O)n2C (configuration not stated)	inactive	inactive
CN1CCC(Nc2nc(Nc3ccc(Oc4ccccc4)cc3)c3c(=O)[nH]cc(Br)c3n2)CC1	inactive	inactive
C/C=C/c1cc(OC)c2c(c1)[C@@H](C)[C@@H](c1ccc(O)c(OC)c1)O2	inactive	inactive

Compound	Potency [1]	Potency [2]
CC1(C)CC[C@]2(C(=O)O)CC[C@]3(C)C(=CCC4[C@@]5(C)CC[C@H](O[C@@H]6O[C@H](C(=O)O)[C@@H](O[C@@H]7OC[C@@H](O)[C@H](O)[C@H]7O)[C@H](O)[C@H]6O)C(C)(C)C5CC[C@]43C)C2C1O (some centres not stated)	inactive	inactive
Cn1nnc(-c2ccc(-c3ccc(N4C[C@H](COP(=O)(O)O)OC4=O)cc3F)cn2)n1	inactive	inactive
COC(=O)C1=COC(O[C@@H]2O[C@H](CO)[C@@H](O)[C@H](O)[C@H]2O)[C@H]2[C@@H]1[C@H](OC(=O)CCc1ccc(O)cc1)C[C@]2(C)O (some centres not stated)	inactive	inactive
CC(C)c1cc(C(=O)N2CC[C@@H](NC(=O)C3CC3)C2)n[nH]1	inactive	inactive
Cc1cc(Nc2nc(NC(C)c3ncc(F)cn3)ncc2Cl)n[nH]1 (configuration not stated)	inactive	inactive
COC(C(=O)N1Cc2[nH]nc(NC(=O)c3ccc(N4CCN(C)CC4)cc3)c2C1)c1ccccc1 (configuration not stated)	inactive	inactive
CCS(=O)(=O)N1CCN(c2ccc(Nc3ncc(C(N)=O)c(NC4CC4)n3)cc2)CC1	inactive	inactive
CC(C)CC(=O)O[C@@H]1OC=C(CO[C@@H]2O[C@H](CO)[C@@H](O)[C@H](O)[C@H]2O)[C@H]2[C@@H]3O[C@H]3[C@@](O)(CO)[C@@H]12	inactive	inactive
C=CC(C)(O)CC[C@H]1C(=C)CCC2[C@](C)(C(=O)O)CCC[C@@]21C (some centres not stated)	inactive	inactive
COc1c2c(c(C)c3c1C(=O)OC3)O[C@@]1(C)CC(O)C(C(C)(C)O)[C@](C)(CCC(=O)O)[C@H]1C2 (some centres not stated)	inactive	inactive
CC1(C)CCCC2(C)C1C(O)C=C(CO)C2(O)CO (configuration not stated)	inactive	inactive
CC1OC(OC2C(C)OC(OC3C(O)C(CO)OC(O[C@H]4CC[C@@]5(C)C(CC[C@]6(C)C5CC=C5C7[C@@H](C)[C@H](C)CC[C@]7(C(=O)O)CC[C@]56C(=O)O)C4(C)C)C3O)C(O)C2O)C(O)C(O)C1O (some centres not stated)	inactive	inactive
CCOC(=O)Nc1cc(-c2ccc(C)c(NS(C)(=O)=O)c2)nn2c(C)nnc12	inactive	inactive
CNC(=S)NS(=O)(=O)c1cc(CCNC(=O)c2cc(Cl)ccc2OC)ccc1OC	inactive	inactive
COCCOc1ccc(N2CCN(CCn3ncc4c3nc(N)n3nc(-c5ccco5)nc43)CC2)cc1	inactive	inactive
